Only some compounds are listed: those with a hit (about 1.8% of all), similar ones and a draw of the others.
HTR2A ag: mouse Htr2a agonists via beta-arrestin recruitment, primary screen, cell-based, luminescence; activation, % at 7.6 µM; 5-hydroxytryptamine receptor 2A (Mus musculus), P35363; CHO-K1 mHTR2A beta-arrestin complementation; percent of 30 µM serotonin response; AID 624169, 2012; 360,000 tested, 0.66% active;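 active means activation above a run cutoff, the mean activation of all tested compounds plus 3 SD, cut at about 14% in these data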
Target sequence (P35363 whole entry, looked up): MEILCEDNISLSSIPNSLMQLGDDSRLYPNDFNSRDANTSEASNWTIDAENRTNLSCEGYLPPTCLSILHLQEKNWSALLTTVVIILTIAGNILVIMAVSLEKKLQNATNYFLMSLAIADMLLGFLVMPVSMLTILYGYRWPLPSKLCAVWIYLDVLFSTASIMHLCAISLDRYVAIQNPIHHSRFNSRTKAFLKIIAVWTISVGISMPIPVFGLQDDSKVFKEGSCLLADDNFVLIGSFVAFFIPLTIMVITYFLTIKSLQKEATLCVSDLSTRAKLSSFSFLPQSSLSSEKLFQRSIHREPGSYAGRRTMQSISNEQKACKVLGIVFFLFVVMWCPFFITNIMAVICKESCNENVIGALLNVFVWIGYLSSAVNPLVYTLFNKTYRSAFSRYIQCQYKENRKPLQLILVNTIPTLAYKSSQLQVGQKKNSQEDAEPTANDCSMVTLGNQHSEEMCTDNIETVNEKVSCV
NPR1 activator: GC-A stimulated cGMP production enhancers – HEK293 GC-A cells, cGMP TR-FRET, EC30 ANP, primary screen. Atrial natriuretic peptide receptor 1 (Homo sapiens), P16066. 0% at EC30 ANP, 100% saturating ANP. activation, % at 10 µM. 370,000 tested, 0.14% active; in the data active means activation above about 40%
GC-B act: human GC-B receptor activators, primary screen, HEK293 GC-B cells, cGMP TR-FRET, EC30 CNP; 370,000 tested, 0.11% active; Atrial natriuretic peptide receptor 2 (Homo sapiens), P20594; activation, % at 10 µM; 0% at EC30 CNP, 100% saturating CNP;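 active means activation at 10 µM reaching about 35% in either raw or pattern-adjusted values, limit read from the data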
MsrA act: bovine MsrA enzyme activators, primary screen, biochemical, absorbance, HTS | activation, % at 10.6 µM | 360,000 tested, 0.3% active | purified bovine MsrA, absorbance read-out; in the data active means activation above about 7.5%
MsrA inhibitor: bovine MsrA enzyme inhibitors, primary screen, biochemical, absorbance, HTS. Methionine sulfoxide reductase A (Bos taurus). purified bovine MsrA, absorbance read-out. inhibition, % at 15.5 µM. 360,000 tested, 0.75% active. AID 651718, 2012
MsrA inh confirm: bovine MsrA inhibitors, retest, confirmation, biochemical, absorbance, HTS. purified bovine MsrA, absorbance read-out. shares compounds with MsrA inhibitor. inhibition, % at 15.5 µM. 2,300 tested, 41% active;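 further: coupled to thioredoxin reductase with NADPH and selenocystamine and DMSO as substrate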
Large screens that a line does not name were inactive (follow-up assays come after a bar, where shown). Unless noted, no stated cut-off is given here; in the data, active means inhibition above about 4.5%; inactive means the rest.

O=c1[nH]c(=O)n(-c2cccc(Cl)c2)c(O)c1C=NCCCN1CCOCC1	MsrA inhibitor 13 | MsrA inh confirm 6.8
O=C(NN=Cc1ccc(N(CCCl)CCCl)cc1)C(=O)c1c[nH]c2ccccc12	MsrA inhibitor 6.0 | MsrA inh confirm inactive
COc1ccc(CC(=O)C2C(=O)N(C)c3ccccc32)cc1OC (stereo not drawn)	MsrA inhibitor 4.9 | MsrA inh confirm inactive
CCN1CCN(CC(=O)c2c(C)n(Cc3ccccc3)c3ccc(OC)cc23)CC1	none
CC(C)n1c(=O)c(C=Nc2ccc(F)cc2)c(O)n(Cc2ccco2)c1=O	MsrA inhibitor 5.7 | MsrA inh confirm inactive
CCOC(=O)[C@]12Cc3c(cc(OC)c(OC)c3OC)[C@H]1N(C)C(=O)c1cc(OC)ccc12	none
CC12C=CC(=O)C=C1CC(O)C1C2CCC2(C)C1CCC2(C)O (stereo not drawn)	none
COc1ccc(CC(=O)N2CCN(C)CC2)cc1OC	none
CCOP(=O)(OCC)OCC	none
O=c1cccc2n1CC1CNCC2C1 (stereo not drawn)	none
CCOc1cc(C=C2C(=O)NC(=S)NC2=O)ccc1O	MsrA inhibitor 4.8 | MsrA inh confirm inactive
CCOP(=O)(CCP(=O)(OCC)OCC)OCC.C[CH2][Sn]([Cl])([Cl])[CH2]C	MsrA inhibitor 56 | MsrA inh confirm 51
Cc1ccccc1-n1c(O)c(C=Nc2ccc3c(c2)OCO3)c(=O)[nH]c1=O	MsrA inhibitor 4.7 | MsrA inh confirm inactive
N/C(=N\[N+](=O)[O-])N/N=C/c1ccc(O)cc1	MsrA inhibitor 5.3 | MsrA inh confirm inactive
COc1cc(/C=C/[N+](=O)[O-])ccc1O	MsrA inhibitor 5.5 | MsrA inh confirm 4.7
Cc1ccccc1-c1ccc2n1Cc1cnnn1-c1ccccc1-2	MsrA inhibitor 5.5 | MsrA inh confirm inactive
c1ccc2c(c1)-c1cccc3cccc-2c13	none
O=C(O)COc1cc(Cl)c(Cl)cc1Cl	none
c1ccc(CN2COC3CCCCCC32)cc1 (stereo not drawn)	none (no result: NPR1 activator, GC-B act, MsrA inhibitor)
COC(=O)C1=C(c2ccc(Cl)c(C(F)(F)F)c2)C[C@@H]2CC[C@H]1N2C(=O)N1CCC(C)CC1	none (no result: NPR1 activator, GC-B act, MsrA inhibitor)
Cc1c(N=Cc2c(O)n(Cc3ccc(F)cc3)c(=O)[nH]c2=O)c(=O)n(-c2ccccc2)n1C	MsrA inhibitor 4.9 | MsrA inh confirm inactive

Bioassay records deposited in PubChem BioAssay by several laboratories.
